# Source: the supplement of paper PMC8728848
# This is one part of a sample in which the strongest signals are shown more often than they occur.
# B1: Pwp3 (Candida glabrata) (protein)
# chain: MGSSHHHHHHSSGLVPRGSHMASKNPVDFTTVCQFPDNFSKKPGFLATTARLGLWITGNSYKELLNYPGTFTLTTQQASTTTPNIQLRGTDLFTTIYGLTVYPLYLLVELQGYFVPTQSGMYTFSLTGSDDAAIIFIGNPSTFPCDAFKTWPQATANDITVTDSINPSRTLYMVKGVAYPLRIAYYNGLGNGVLNAAFTDPSGTKRTDWNGYIWQYDQCSTCTYK
# Legend:
# Test in all cases: glycan array binding signal (z-score within array); higher = stronger binding
# Conditions in all cases: glycan notation: IUPAC condensed, linker removed
# [1] = target: Fuc(a1-2)Gal(b1-4)GlcNAc(b1-3)Gal(b1-4)GlcNAc(b1-2)Man(a1-3)[Fuc(a1-2)Gal(b1-4)GlcNAc(b1-3)Gal(b1-4)GlcNAc(b1-2)Man(a1-6)]Man(b1-4)GlcNAc(b1-4)GlcNAc
# Procedure, shortened: (§1)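 Negative Z-scores can be read as non-binding. The Z-score is calculated within each array and then averaged across arrays of one protein sequence at different concentrations or buffers and across linkers. Arrays, 3228 in all, were curated from the Consortium for Functional Glycomics database and kept only where the protein sequence was available.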
# [2] = target: Fuc(a1-2)Gal3S(b1-4)GlcNAc
# Procedure, shortened: as §1
# [3] = target: Fuc(a1-2)[Gal(a1-3)]Gal(b1-3)GlcNAc(b1-6)GalNAc
# Procedure, shortened: as §1
# [4] = target: Fuc(a1-2)[GalNAc(a1-3)]Gal(b1-3)GlcNAc(b1-3)GalNAc
# Procedure, shortened: as §1
# [5] = target: Fuc(a1-2)[GalNAc(a1-3)]Gal(b1-4)GlcNAc(b1-2)Man(a1-3)[Fuc(a1-2)[GalNAc(a1-3)]Gal(b1-4)GlcNAc(b1-2)Man(a1-6)]Man(b1-4)GlcNAc(b1-4)GlcNAc
# Procedure, shortened: as §1
# [6] = target: Fuc(a1-2)[GalNAc(a1-3)]Gal(b1-4)GlcNAc(b1-3)GalNAc
# Procedure, shortened: as §1
# [7] = target: Fuc(a1-3)[Gal(b1-4)]Glc6S
# Procedure, shortened: as §1
# [8] = target: Fuc(a1-3)[Gal(b1-4)]GlcNAc(b1-2)Man
# Procedure, shortened: as §1
# [9] = target: Fuc(a1-3)[Gal(b1-4)]GlcNAc(b1-6)GalNAc
# Procedure, shortened: as §1
# [10] = target: Gal(a1-4)Gal(b1-4)GlcNAc(b1-2)Man(a1-3)[Gal(a1-4)Gal(b1-4)GlcNAc(b1-2)Man(a1-6)]Man(b1-4)GlcNAc(b1-4)GlcNAc
# Procedure, shortened: as §1
# [11] = target: Gal(a1-4)Gal(b1-4)GlcNAc(b1-3)Gal(b1-4)Glc
# Procedure, shortened: as §1
# Gal(b1-3)GalNAc = target: Gal(b1-3)GalNAc
# Procedure, shortened: as §1
# [12] = target: Gal(b1-3)GalNAc(b1-4)Gal(b1-4)Glc
# Procedure, shortened: as §1
# [13] = target: Gal(b1-3)GlcNAc(b1-3)Gal(b1-3)GlcNAc
# Procedure, shortened: as §1
# [14] = target: Gal(b1-3)[Fuc(a1-4)]GlcNAc
# Procedure, shortened: as §1
# [15] = target: Gal(b1-4)GlcNAc(b1-2)Man(a1-3)[Gal(b1-4)GlcNAc(b1-2)Man(a1-6)][GlcNAc(b1-4)]Man(b1-4)GlcNAc(b1-4)[Fuc(a1-6)]GlcNAc
# Procedure, shortened: as §1
# [16] = target: Gal(b1-4)GlcNAc(b1-2)[Gal(b1-4)GlcNAc(b1-4)]Man(a1-3)[Gal(b1-4)GlcNAc(b1-2)Man(a1-6)]Man(b1-4)GlcNAc(b1-4)GlcNAc
# Procedure, shortened: as §1
# [17] = target: Gal(b1-4)GlcNAc(b1-2)[Gal(b1-4)GlcNAc(b1-6)]Man(a1-6)[GlcNAc(b1-4)][Gal(b1-4)GlcNAc(b1-2)[Gal(b1-4)GlcNAc(b1-4)]Man(a1-3)]Man(b1-4)GlcNAc(b1-4)[Fuc(a1-6)]GlcNAc
# Procedure, shortened: as §1
# [18] = target: Gal(b1-4)GlcNAc(b1-3)Gal(b1-4)GlcNAc(b1-3)Gal(b1-4)GlcNAc(b1-3)Gal(b1-4)GlcNAc(b1-3)Gal(b1-4)GlcNAc(b1-2)Man(a1-3)[Gal(b1-4)GlcNAc(b1-3)Gal(b1-4)GlcNAc(b1-3)Gal(b1-4)GlcNAc(b1-3)Gal(b1-4)GlcNAc(b1-3)Gal(b1-4)GlcNAc(b1-2)Man(a1-6)]Man(b1-4)GlcNAc(b1-4)GlcNAc
# Procedure, shortened: as §1
# Gal(b1-6)Gal = target: Gal(b1-6)Gal
# Procedure, shortened: as §1
# Gal3S(b1-3)GlcNAc = target: Gal3S(b1-3)GlcNAc
# Procedure, shortened: as §1
# [19] = target: Gal3S(b1-4)[Fuc(a1-3)]GlcNAc6S
# Procedure, shortened: as §1
# Gal6S(b1-4)Glc6S = target: Gal6S(b1-4)Glc6S
# Procedure, shortened: as §1
# Gal6S(b1-4)GlcNAc = target: Gal6S(b1-4)GlcNAc
# Procedure, shortened: as §1
# [20] = target: GlcNAc(b1-2)Man(a1-3)[GlcNAc(b1-4)][GlcNAc(b1-2)Man(a1-6)]Man(b1-4)GlcNAc(b1-4)[Fuc(a1-6)]GlcNAc
# Procedure, shortened: as §1
# [21] = target: GlcNAc(b1-3)Gal(b1-4)GlcNAc(b1-3)Gal(b1-4)GlcNAc(b1-3)Gal(b1-4)GlcNAc(b1-2)[GlcNAc(b1-3)Gal(b1-4)GlcNAc(b1-3)Gal(b1-4)GlcNAc(b1-3)Gal(b1-4)GlcNAc(b1-6)]Man(a1-6)[GlcNAc(b1-3)Gal(b1-4)GlcNAc(b1-3)Gal(b1-4)GlcNAc(b1-3)Gal(b1-4)GlcNAc(b1-2)Man(a1-3)]Man(b1-4)GlcNAc(b1-4)[Fuc(a1-6)]GlcNAc
# Procedure, shortened: as §1
# [22] = target: GlcNAc(b1-3)Gal(b1-4)GlcNAc(b1-3)Gal(b1-4)GlcNAc(b1-3)Gal(b1-4)GlcNAc(b1-3)Gal(b1-4)GlcNAc(b1-2)Man(a1-3)[GlcNAc(b1-3)Gal(b1-4)GlcNAc(b1-3)Gal(b1-4)GlcNAc(b1-3)Gal(b1-4)GlcNAc(b1-3)Gal(b1-4)GlcNAc(b1-2)Man(a1-6)]Man(b1-4)GlcNAc(b1-4)GlcNAc
# Procedure, shortened: as §1
# [23] = target: GlcNAc(b1-3)Gal(b1-4)GlcNAc(b1-3)Gal(b1-4)GlcNAc(b1-3)Gal(b1-4)GlcNAc(b1-3)Gal(b1-4)GlcNAc(b1-2)[GlcNAc(b1-3)Gal(b1-4)GlcNAc(b1-3)Gal(b1-4)GlcNAc(b1-3)Gal(b1-4)GlcNAc(b1-3)Gal(b1-4)GlcNAc(b1-6)]Man(a1-6)[GlcNAc(b1-3)Gal(b1-4)GlcNAc(b1-3)Gal(b1-4)GlcNAc(b1-3)Gal(b1-4)GlcNAc(b1-3)Gal(b1-4)GlcNAc(b1-2)Man(a1-3)]Man(b1-4)GlcNAc(b1-4)[Fuc(a1-6)]GlcNAc
# Procedure, shortened: as §1
# [24] = target: Man(a1-2)Man(a1-2)Man(a1-6)[Man(a1-3)]Man
# Procedure, shortened: as §1
# [25] = target: Man(a1-2)Man(a1-6)[Man(a1-3)]Man(a1-6)[Man(a1-2)Man(a1-2)Man(a1-3)]Man(b1-4)GlcNAc(b1-4)GlcNAc
# Procedure, shortened: as §1
# [26] = target: Man(a1-3)[Man(a1-6)]Man(a1-6)[Man(a1-3)]Man
# Procedure, shortened: as §1
# Man(a1-6)Man = target: Man(a1-6)Man
# Procedure, shortened: as §1
# [27] = target: Neu5Ac(a2-3)Gal(b1-4)GlcNAc(b1-3)Gal(b1-4)GlcNAc(b1-3)GalNAc
# Procedure, shortened: as §1
# [28] = target: Neu5Ac(a2-3)Gal(b1-4)GlcNAc(b1-3)Gal(b1-4)GlcNAc(b1-6)[Gal(b1-3)]GalNAc
# Procedure, shortened: as §1
# [29] = target: Neu5Ac(a2-3)Gal(b1-4)[Fuc(a1-3)]GlcNAc
# Procedure, shortened: as §1
# [30] = target: Neu5Ac(a2-3)Gal6S(b1-4)[Fuc(a1-3)]GlcNAc
# Procedure, shortened: as §1
# [31] = target: Neu5Ac(a2-6)Gal(b1-4)GlcNAc(b1-2)Man(a1-3)Man(b1-4)GlcNAc(b1-4)GlcNAc
# Procedure, shortened: as §1
# [32] = target: Neu5Ac(a2-6)Gal(b1-4)GlcNAc(b1-3)Gal(b1-4)GlcNAc(b1-6)[Gal(b1-3)]GalNAc
# Procedure, shortened: as §1
# [33] = target: Neu5Ac(a2-8)Neu5Ac(a2-3)[GalNAc(b1-4)]Gal(b1-4)Glc
# Procedure, shortened: as §1
# [34] = target: Neu5Ac(a2-8)Neu5Ac(a2-8)Neu5Ac(a2-3)Gal(b1-4)Glc
# Procedure, shortened: as §1
# [35] = target: Neu5Ac(b2-6)Gal(b1-4)GlcNAc
# Procedure, shortened: as §1
# [36] = target: Neu5Gc(a2-8)Neu5Gc(a2-3)Gal(b1-4)GlcNAc
# Procedure, shortened: as §1
binder,measurement,setting,value
B1,glycan array binding signal (z-score),[1],-0.363
same,glycan array binding signal (z-score),[2],-0.232
same,glycan array binding signal (z-score),[3],4.02
same,glycan array binding signal (z-score),[4],-0.434
same,glycan array binding signal (z-score),[5],3.9
same,glycan array binding signal (z-score),[6],3.75
same,glycan array binding signal (z-score),[7],5.3
same,glycan array binding signal (z-score),[8],-0.319
same,glycan array binding signal (z-score),[9],-0.516
same,glycan array binding signal (z-score),[10],-0.343
same,glycan array binding signal (z-score),[11],-0.304
same,glycan array binding signal (z-score),Gal(b1-3)GalNAc,-0.038
same,glycan array binding signal (z-score),[12],4.7
same,glycan array binding signal (z-score),[13],0.247
same,glycan array binding signal (z-score),[14],-0.246
same,glycan array binding signal (z-score),[15],-0.02
same,glycan array binding signal (z-score),[16],-1.19
same,glycan array binding signal (z-score),[17],-0.123
same,glycan array binding signal (z-score),[18],3.73
same,glycan array binding signal (z-score),Gal(b1-6)Gal,-0.446
same,glycan array binding signal (z-score),Gal3S(b1-3)GlcNAc,-0.36
same,glycan array binding signal (z-score),[19],-0.535
same,glycan array binding signal (z-score),Gal6S(b1-4)Glc6S,6.29
same,glycan array binding signal (z-score),Gal6S(b1-4)GlcNAc,0.319
same,glycan array binding signal (z-score),[20],-0.195
same,glycan array binding signal (z-score),[21],1.66
same,glycan array binding signal (z-score),[22],-0.439
same,glycan array binding signal (z-score),[23],4.05
same,glycan array binding signal (z-score),[24],-0.335
same,glycan array binding signal (z-score),[25],-0.066
same,glycan array binding signal (z-score),[26],4.4
same,glycan array binding signal (z-score),Man(a1-6)Man,-0.259
same,glycan array binding signal (z-score),[27],-0.424
same,glycan array binding signal (z-score),[28],2.29
same,glycan array binding signal (z-score),[29],0.139
same,glycan array binding signal (z-score),[30],-0.332
same,glycan array binding signal (z-score),[31],-0.617
same,glycan array binding signal (z-score),[32],0.018
same,glycan array binding signal (z-score),[33],4.12
same,glycan array binding signal (z-score),[34],-1.21
same,glycan array binding signal (z-score),[35],0.194
same,glycan array binding signal (z-score),[36],0.001
